The list is not random: actives were taken first. Their share in the collection is about 9%.
HPGD inh = HPGD (human) dehydrogenase inhibition; P15428; purified HPGD, NADH fluorescence kinetic, PGE2 substrate; Potency, µM, most hits filed as inhibitors; hit rate 4.3% among 150,000; AID 894
Target sequence (P15428 whole entry, looked up): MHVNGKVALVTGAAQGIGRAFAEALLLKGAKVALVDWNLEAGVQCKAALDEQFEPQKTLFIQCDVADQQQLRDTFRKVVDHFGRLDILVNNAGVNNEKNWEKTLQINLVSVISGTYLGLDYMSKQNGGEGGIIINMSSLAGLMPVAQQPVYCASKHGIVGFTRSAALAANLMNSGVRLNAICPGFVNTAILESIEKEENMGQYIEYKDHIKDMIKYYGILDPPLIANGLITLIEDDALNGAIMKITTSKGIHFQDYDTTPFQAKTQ
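NADH formation kinetics: reaction with 30 uM PGE2 and 1 mM NAD+ (final), 20 nM enzyme, Tris-HCl pH 8 with Tween 20, after 15 min compound preincubation at room temperature. Fluorescence change, last versus first of five reads.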
ALDH1A1 inh = ALDH1A1 (human) enzyme inhibition; AID 1030; Potency, µM (series often up to 75.3 µM), hits mostly inhibitors; hit rate 7.3% among 220,000; Purified ALDH1A1, NADH fluorescence, propionaldehyde substrate
IMPase inh = IMPase inhibition in cells; P97697; CHO-M1 cells, IP1 accumulation, HTRF TR-FRET ratio; inhibition (IP1 accumulation), % at 46.1 µM; 120,000 tested, under 10 active; active = well fitted curve in the direction sought with a large enough effect in the signal ratio, not every such curve was filed as active; inconclusive = small, poorly fitted or top-dose-only effect, or a change in a side signal; inactive = no such curve, though single readings can be large or run the other way; the % refers to the signal ratio;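 also: cells stimulated with carbachol in lithium chloride buffer; higher means more IMPase inhibition seen as more IP1 and lower FRET ratio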
Target sequence (P97697 whole entry, looked up): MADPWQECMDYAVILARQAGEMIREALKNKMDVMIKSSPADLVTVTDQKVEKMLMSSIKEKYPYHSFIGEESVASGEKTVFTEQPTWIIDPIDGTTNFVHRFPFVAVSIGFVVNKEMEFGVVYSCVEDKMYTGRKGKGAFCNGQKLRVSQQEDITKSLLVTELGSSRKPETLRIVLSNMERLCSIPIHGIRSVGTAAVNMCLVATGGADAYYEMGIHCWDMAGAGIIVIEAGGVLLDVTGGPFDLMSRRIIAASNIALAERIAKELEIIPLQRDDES
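Seeded CHO-M1 cells were dosed with compound at up to 46 uM, stimulated with carbachol for 30 min, then lysed in IP-One detection reagents. Higher IP1 lowers the TR-FRET signal.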
Each line names hits and unclear results; the compound was inactive in the other large screens. Unless noted, calls follow the shape of the dose curve; as a rule, active = well fitted inhibition curve with a large enough effect (not every such curve was filed as active); inconclusive = small, poorly fitted or top-dose-only effect, or another doubt; inactive = no such curve, though single readings can be large or run the other way.

COc1ccc(C2NC(=S)NC(C)=C2C(=O)c2ccccc2)cc1OC (stereo unspecified)	ALDH1A1 inh 11µM
COc1ccc(Cl)cc1NC(=O)CN(C)CC(=O)Nc1ccccc1N1CCOCC1	none (no result: HPGD inh, IMPase inh)
Cc1cccc(-n2cc[nH]c2=S)c1C	ALDH1A1 inh 11.2µM (no result: HPGD inh)
C=CCn1c(SCC(=O)c2ccc(F)cc2)nnc1-c1ccc2c(c1)OCO2	none (no result: HPGD inh, IMPase inh)
c1ccc(C(c2ccccc2)N2CCC3(CCNCC3)CC2)cc1	none (no result: IMPase inh)
CN(C)CCNC(=O)NC1CCCCC1	none
COc1ccc(C(CC(=O)NCc2ccccc2)Sc2n[nH]c(-c3ccc(Cl)cc3)n2)cc1 (stereo unspecified)	none (no result: IMPase inh)
CN(c1ncc(C(F)(F)F)cc1Cl)N1C(=O)c2cccc([N+](=O)[O-])c2C1=O	none (no result: HPGD inh, IMPase inh)
COC(=O)c1ccccc1NC(=O)CNc1cc(Cl)ccc1N1CCOCC1	ALDH1A1 inh 32µM
O=C(c1ccc(S(=O)(=O)Nc2ccccc2)cc1)N1CCOCC1	none
Cc1cc(Cl)ccc1NC(=S)NCc1ccccc1Cl	none (no result: IMPase inh)
Cc1ccc(-n2ncc3c(NNC(=O)c4ccco4)ncnc32)c(C)c1	none (no result: HPGD inh, IMPase inh)
Oc1cccc(C(=S)N2CCCCC2)c1	ALDH1A1 inh 11µM (no result: HPGD inh, IMPase inh)
CC(=O)c1ccc(O)c(CN(C2CCCCC2)C2CCCCC2)c1O	none (no result: IMPase inh)
NS(=O)(=O)c1ccc(CCNCc2cc(Br)ccc2OCc2ccccc2)cc1	none (no result: IMPase inh)
CCOC(=O)c1cnn(C(=O)c2ccccc2)c1N	HPGD inh inconclusive (no result: IMPase inh)
O=Cc1ccc(-c2ccc(F)cc2)o1	ALDH1A1 inh 1.41µM (no result: HPGD inh, IMPase inh)
Cc1ccc(C(=O)C(OC(=O)CN2C(=O)c3ccccc3C2=O)c2ccccc2)cc1 (stereo unspecified)	none
Cc1cccc(N2CCN(Cc3nnc(-c4ccc5c(c4)OCO5)o3)CC2)c1C	none (no result: HPGD inh, ALDH1A1 inh)
COc1nc(N=C(N)N)nc2ccc(C)cc12	ALDH1A1 inh inconclusive (no result: HPGD inh)
Cc1ccccc1C(=O)NC1(C(F)(F)F)C(=O)Nc2c1c(=O)[nH]c(=O)n2-c1ccc(F)cc1 (stereo unspecified)	none (no result: HPGD inh, ALDH1A1 inh)
O=C1c2c(O)cc(O)cc2O[C@@H](c2ccc(O)c(O)c2)[C@H]1O	none (no result: HPGD inh, ALDH1A1 inh)
O=C(CCC1CCCCC1=O)c1ccccc1 (stereo unspecified)	IMPase inh inconclusive
Cc1ccc(C(=O)Nc2ccc(C(=O)O)cc2)cc1S(=O)(=O)NCc1ccccc1	none (no result: HPGD inh, IMPase inh)
COc1cc(Br)cc2cc(C(=O)N3CCN(C(=O)c4ccco4)CC3)c(=O)oc12	ALDH1A1 inh inconclusive
CC(C)c1ccc2occ(-c3nn[nH]n3)c(=O)c2c1	none (no result: IMPase inh)
O=C(CSc1ccccc1Cl)c1ccco1	none
Cc1ccc2sc(NNC(=O)c3cc(=O)c4ccccc4o3)nc2c1C	ALDH1A1 inh 13µM (no result: HPGD inh, IMPase inh)
Cc1ccc(-n2nnnc2C(Cl)c2nnnn2-c2ccc(C)cc2)cc1	HPGD inh 5.01µM
Cc1cccc(Nc2nc(NCc3ccco3)nc(N)c2[N+](=O)[O-])c1	none (no result: HPGD inh, IMPase inh)
CCC(C)(C)NC(=O)C(c1ccncc1)N(C(=O)c1sc(C)nc1C)c1ccc(C)cc1 (stereo unspecified)	none (no result: HPGD inh, IMPase inh)
O=C1CC(c2ccco2)Cc2nc(Nc3ccc(F)cc3)ncc21 (stereo unspecified)	ALDH1A1 inh 10µM
O=C(O)CCCN1C(=O)/C(=C/c2ccc(-c3nc4ccccc4s3)o2)SC1=S	HPGD inh 18µM, ALDH1A1 inh inconclusive
COc1ccc(CCn2c3c(c(=O)[nH]c2=O)C(NC(=O)c2ccc(Cl)cc2)(C(F)(F)F)C(=O)N3)cc1OC (stereo unspecified)	none (no result: HPGD inh, ALDH1A1 inh)
CCc1nc2c(sc3nc4c(cc32)COC(C)(C)C4)c(=O)n1Cc1ccccc1	HPGD inh inconclusive, ALDH1A1 inh 0.71µM
Nc1ccc(Cl)cc1/C(=N/O)c1ccccc1	none
CNC(=O)c1c(N)sc2c1CCCCC2	HPGD inh 32µM, ALDH1A1 inh 25µM
COC(=O)CCC(NC(=O)OCc1ccccc1)C(=O)NC(CC(C)C)C(=O)OC (stereo unspecified)	none
COC(=O)c1cn(-c2ccccc2)nc1-c1ccccc1	none
CCc1cc(C(=O)COc2ccc(F)cc2)c(O)cc1O	none (no result: HPGD inh, IMPase inh)
COC(=O)CSC1=C(C#N)C(c2cccc(F)c2)CC(=O)N1 (stereo unspecified)	none
O=C(N/C(=C\c1cccc([N+](=O)[O-])c1)C(=O)N1CCCCC1)c1cccs1	ALDH1A1 inh 20µM
CCC(C)/C(C)=N/NC(=O)c1cn(-c2ccccc2)nc1-c1ccccc1 (stereo unspecified)	ALDH1A1 inh 6.31µM (no result: IMPase inh)
O=C(N/N=C/c1ccco1)c1ccc2nc[nH]c2c1	none (no result: HPGD inh, IMPase inh)
O=C(N/C=C/c1ccccc1)Nc1ccc(Cl)cc1	ALDH1A1 inh inconclusive
Cc1ccc2c(c1)c1c3n2CC(=C2C(=O)OC(C)(C)OC2=O)NC3CCC1 (stereo unspecified)	ALDH1A1 inh 10µM
CCCCN1CSC(=S)N(Cc2ccccc2)C1	ALDH1A1 inh 3.55µM (no result: IMPase inh)
COc1ccc(NS(=O)(=O)c2ccc(S(=O)(=O)N3CCOCC3)cc2)cc1	ALDH1A1 inh 1.4µM (no result: HPGD inh, IMPase inh)
Cc1ccc(N2C(=O)C(CC(=O)Nc3cccc(F)c3)N(C3CC3)C2=O)cc1 (stereo unspecified)	ALDH1A1 inh 20µM (no result: HPGD inh, IMPase inh)
CC1(C)CN2C(=O)c3ccccc3C2(C)S1 (stereo unspecified)	none (no result: HPGD inh, IMPase inh)
CCCC(=O)n1nc(-c2ccco2)nc1SCc1ccccc1	HPGD inh inconclusive, ALDH1A1 inh inconclusive
COc1ccc(S(=O)(=O)NC(C)(C)CO)cc1-c1nnc2c3ccccc3c(C)nn12	none (no result: HPGD inh, ALDH1A1 inh)
CN(C)CCNC(=O)c1ccc(COc2ccc(Cl)cc2Cl)cc1	HPGD inh inconclusive
Cc1ccc(-n2ncc3c(NCc4ccco4)ncnc32)c(C)c1	HPGD inh 3.55µM
Cn1c(-c2ccc(Br)cc2)cnc1NCc1cccnc1	ALDH1A1 inh 10µM
O=C(c1ccc2c(c1)N(Cc1cccc(Cl)c1)C(=O)c1ccccc1S2(=O)=O)N1CCN(c2ccccn2)CC1	ALDH1A1 inh 20µM (no result: HPGD inh, IMPase inh)
CCOC(=O)c1c(NC(=O)c2noc(C)c2[N+](=O)[O-])sc(C(C)=O)c1C	ALDH1A1 inh 25µM (no result: HPGD inh, IMPase inh)
COc1ccc(C(=O)NN2C(=O)C3CCC(C)(C2=O)C3(C)C)cc1 (stereo unspecified)	none
O=C(CSc1nnnn1C1CC2CCC1C2)Nc1ccnc2ccccc12 (stereo unspecified)	HPGD inh inconclusive, ALDH1A1 inh 2.5µM
COc1cc2nc(CN(C)Cc3nc4ccccc4c(=O)[nH]3)[nH]c(=O)c2cc1OC	none
COc1ccc(-n2cnc3cc(NS(=O)(=O)c4ccccc4)ccc32)cc1	HPGD inh 11µM, ALDH1A1 inh inconclusive

Compound activity from PubChem BioAssay.
